ELG1 DNA repair: qHTS screen for small molecules that inhibit ELG1-dependent DNA repair in human embryonic kidney (HEK293T) cells expressing luciferase-tagged ELG1 | HEK293T ELG1-luciferase reporter, luminescence, 16 h; DNA damage induced by 5-fluorouridine | Potency, µM (series often up to 46.1 µM), most hits filed as inhibitors | hit rate 2.3% among 330,000; also: nearly all actives have a fitted effect of over 55% in size
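HEK293T cells expressing luciferase-tagged ELG1 (2,000/well) received 5-Fluorouridine plus compound or DMSO for 16 hr at 37 °C. Luciferase was read by ONE-Glo luminescence after 30 min at room temperature.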
12-LOX inh: Primary qHTS assay for inhibitors of human arachidonate 12S-lipoxygenase (ALOX12): Round 2; Polyunsaturated fatty acid lipoxygenase ALOX12 (Homo sapiens), P18054; purified 12hLO, xylenol orange hydroperoxide absorbance; Potency, µM (highest dose often 108 µM), hits mostly inhibitors; hit rate 1.1% among 580,000; AID 1671190, 2021
Target sequence (P18054 whole entry, looked up): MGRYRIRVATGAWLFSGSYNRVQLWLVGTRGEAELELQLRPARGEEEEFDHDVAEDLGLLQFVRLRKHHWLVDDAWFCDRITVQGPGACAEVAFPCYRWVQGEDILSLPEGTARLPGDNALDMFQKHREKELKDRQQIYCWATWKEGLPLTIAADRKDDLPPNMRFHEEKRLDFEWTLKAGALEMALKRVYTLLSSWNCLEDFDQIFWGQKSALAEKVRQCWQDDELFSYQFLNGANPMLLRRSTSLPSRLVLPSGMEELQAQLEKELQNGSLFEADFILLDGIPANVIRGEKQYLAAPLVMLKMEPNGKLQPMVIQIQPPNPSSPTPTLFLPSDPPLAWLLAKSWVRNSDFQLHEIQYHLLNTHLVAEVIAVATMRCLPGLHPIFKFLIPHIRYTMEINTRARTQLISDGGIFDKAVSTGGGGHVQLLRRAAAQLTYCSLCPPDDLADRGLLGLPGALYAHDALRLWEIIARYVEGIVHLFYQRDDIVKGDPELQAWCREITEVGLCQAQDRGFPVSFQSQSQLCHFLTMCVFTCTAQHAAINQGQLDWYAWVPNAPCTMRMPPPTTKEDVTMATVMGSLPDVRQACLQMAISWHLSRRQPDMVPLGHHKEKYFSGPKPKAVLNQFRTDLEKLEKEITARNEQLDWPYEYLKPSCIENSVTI
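Purified human 12hLO at 150 nM in 25 mM Hepes, 0.01% Triton X-100, pH 7.0, preincubated 15 min at room temperature with compound. Reaction started with 40 uM arachidonic acid, 30 min at room temperature. Hydroperoxide measured by Fe-xylenol orange, 573/405 nm absorbance ratio.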
VP16 counter: VP16 counterscreen qHTS for inhibitors of ROR gamma transcriptional activity | Potency, µM (titrated, usually from 53.6 µM), actives largely listed as inhibitors | hit rate 3.5% among 310,000 | Drosophila S2 Gal4-VP16 UAS-luciferase, luminescence, 20 h;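 also: Gal4-VP16 expression switched on by copper sulfate through the metallothionein promoter; nearly all actives have a fitted effect of over 50% in size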
TDP1 cell CPT: qHTS for Inhibitors of human tyrosyl-DNA phosphodiesterase 1 (TDP1): qHTS in cells in presence of CPT. hit rate 12% among 420,000. chicken DT40 Tdp1-/-;hTDP1 cells + 20 nM CPT, ATP luminescence, 48 h. Potency, µM (highest dose often 46.2 µM), hits mostly inhibitors. AID 686979, 2013; also: nearly all actives have a fitted effect of over 55% in size
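Cell growth measured by CellTiter-Glo luminescence after a minimum 48 h, 37 C compound exposure with 20 nM CPT in Tdp1-knockout DT40 cells stably expressing hTDP1, seeded 400/well; qHTS titration format.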
DT40 TDP1 no CPT: qHTS for Inhibitors of human tyrosyl-DNA phosphodiesterase 1 (TDP1): qHTS in cells in absence of CPT | DT40 Tdp1-/- hTDP1 cells, no CPT, ATP luminescence, 48 h | Potency, µM (doses to about 46.2 µM), most hits filed as inhibitors | hit rate 15% among 420,000 | AID 686978, 2013; also: nearly all actives have a fitted effect of over 55% in size
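No-CPT arm: Tdp1-/-;hTDP1 DT40 cells (400/well) plus compounds, incubated ≥48 hr at 37 °C. Readout CellTiter-Glo luminescence.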
RORg inh: qHTS for inhibitors of ROR gamma transcriptional activity. Drosophila S2 Gal4-RORgamma UAS-luciferase reporter, 20 h. hit rate 5.4% among 310,000. Potency, µM (doses to about 53.6 µM), actives largely listed as inhibitors. AID 2551, 2010; also: nearly all actives have a fitted effect of over 60% in size
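Stably transfected Drosophila Schneider cells are the test system, with ROR gamma fused to Gal4 and luciferase under UAS control; luminescence is read after 20 hr of 700 uM copper sulfate induction at ambient temperature.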
Large screens that a line does not name were inactive. Most compounds without a hit are left out; they make up all but 15% or so of the library. Calls follow the shape of the dose curve; as a rule, active = well fitted curve in the direction sought with a large enough effect; inconclusive = small, poorly fitted or top-dose-only effect, or another doubt; inactive = no such curve, though single readings can be large; an effect the other way counts as inactive or inconclusive.

CCCN(CC1CCOC1)C(=O)c1ccccc1Br (configuration not stated)	none (no result: ELG1 DNA repair, VP16 counter, TDP1 cell CPT, DT40 TDP1 no CPT, RORg inh)
COc1ccc(-c2sc3cc(OC)ccc3c2-c2ccc(OCCN3CCOCC3)cc2)cc1	TDP1 cell CPT inconclusive, DT40 TDP1 no CPT inconclusive (no result: VP16 counter, RORg inh)
Clc1ccc(C2=C3CCCCn4c(-c5ccccc5)c[n+](c43)C2)cc1	ELG1 DNA repair inconclusive, TDP1 cell CPT inconclusive, DT40 TDP1 no CPT inconclusive
CCOC(=O)N1CCc2c(sc3c2C(=O)NC(c2ccc(C(=O)OC)cc2)N3)C1 (configuration not stated)	TDP1 cell CPT 7.31µM, DT40 TDP1 no CPT 13µM (no result: ELG1 DNA repair, VP16 counter, RORg inh)
COC(=O)[C@]1(C)CCC[C@@]2(C)C3CC[C@@]4(C)C[C@]3(CCC21)CC(=O)N4C (some centres not stated)	TDP1 cell CPT inconclusive, DT40 TDP1 no CPT inconclusive (no result: VP16 counter, RORg inh)
CCOCCCNC(=O)C1CCOCC1	none (no result: ELG1 DNA repair, VP16 counter, TDP1 cell CPT, DT40 TDP1 no CPT, RORg inh)
COc1ccccc1CN1C(=O)C(=O)c2cccc(C)c21	TDP1 cell CPT 13µM, DT40 TDP1 no CPT 6.51µM (no result: ELG1 DNA repair, VP16 counter, RORg inh)
O=C(NCCO)c1cc2c([nH]c3ccccc32)c(-c2ccccc2)n1	ELG1 DNA repair inconclusive, 12-LOX inh inconclusive, TDP1 cell CPT inconclusive, DT40 TDP1 no CPT 16µM
Cc1cc(S(=O)(=O)Nc2ccc3c(c2)n(C)c(=O)n3C)ccc1F	TDP1 cell CPT 20.6µM, DT40 TDP1 no CPT 29.1µM
CC(Nc1nc(-c2ccc(F)cc2)cs1)c1nc2cc(Cl)c(N3CCCCC3)cc2n1CCOCCO (configuration not stated)	TDP1 cell CPT 16µM, DT40 TDP1 no CPT 21µM (no result: ELG1 DNA repair, VP16 counter, RORg inh)
c1nc(NCCN2CCOCC2)c2c3c(sc2n1)CCCCC3	none
Fc1ccc2nc(CO[C@H]3CN(Cc4ccncc4F)C[C@H]3F)[nH]c2c1	none (no result: ELG1 DNA repair, VP16 counter, TDP1 cell CPT, DT40 TDP1 no CPT, RORg inh)
COc1ccc(-c2sc3cc4c(cc3c2C#CC2(O)CCCCC2)OCO4)cc1	12-LOX inh inconclusive, TDP1 cell CPT 18µM, DT40 TDP1 no CPT 21µM (no result: VP16 counter, RORg inh)
CN(C)S(=O)(=O)c1ccc(C(=O)/C=C/c2cccnc2)cc1	ELG1 DNA repair inconclusive, VP16 counter inconclusive, TDP1 cell CPT 8.2µM, DT40 TDP1 no CPT 21µM, RORg inh inconclusive
O=C(O)COc1ccccc1/C=N/Nc1ccc(S(=O)(=O)Nc2ccc(Cl)cc2)cc1[N+](=O)[O-]	12-LOX inh 32µM
Cc1csc2nc(CCNS(=O)(=O)c3ccc4c(c3)OCCO4)cn12	none
CCC1CN(C(=O)N2CCC(C(=O)NCCCc3ccccc3)CC2)c2ccccc2O1 (configuration not stated)	TDP1 cell CPT 16µM, DT40 TDP1 no CPT inconclusive (no result: ELG1 DNA repair, VP16 counter, RORg inh)
O=C(Nc1ncnc2sc3c(c12)CCCC3)c1ccncc1	VP16 counter 11µM, RORg inh inconclusive
CCn1c(O)c(/C=N/N=C2CCCC2)c2ccc(C3=NNC(=O)CC3)cc21	TDP1 cell CPT inconclusive
COc1cc(NS(=O)(=O)c2ccc(NC(=S)NC(C)=O)cc2)nc(OC)n1	none (no result: ELG1 DNA repair, VP16 counter, RORg inh)
COc1cc(-c2nc3c4c5c(sc4ncn3n2)COC(C)(C)C5)ccc1O	none (no result: ELG1 DNA repair, VP16 counter, TDP1 cell CPT, DT40 TDP1 no CPT, RORg inh)
CC1(C)CCC(c2ccc(Cl)cc2)=C(CN2CCN(c3ccc(C(=O)NS(=O)(=O)c4ccc(N[C@H](CCN5CCOCC5)CSc5ccccc5)c(S(=O)(=O)C(F)(F)F)c4)cc3)CC2)C1	TDP1 cell CPT 0.45µM, DT40 TDP1 no CPT 0.32µM (no result: ELG1 DNA repair, VP16 counter, RORg inh)
O=c1cc(CN2CCN(c3ccc(Cl)c(Cl)c3)CC2)c2ccccc2o1	DT40 TDP1 no CPT 14.6µM (no result: ELG1 DNA repair, VP16 counter, RORg inh)
CC(=O)Nc1ccc(-c2ccnc3c2CC(C)(C(=O)NCc2cccc(Cl)c2)O3)cc1 (configuration not stated)	TDP1 cell CPT inconclusive, DT40 TDP1 no CPT 23µM (no result: ELG1 DNA repair, VP16 counter, RORg inh)
Cc1cc(S(=O)(=O)Nc2cc3c(cc2SC2CCCCC2)n(C)c(=O)n3C)ccc1F	none (no result: ELG1 DNA repair, VP16 counter, TDP1 cell CPT, DT40 TDP1 no CPT, RORg inh)
O=C(c1cc(-c2cccs2)nc2ccccc12)N1CCN(S(=O)(=O)c2cccc(F)c2)CC1	ELG1 DNA repair inconclusive, DT40 TDP1 no CPT inconclusive
O=C(NCc1ccccc1)C1c2ccccc2OCC(=O)N1Cc1ccccc1 (configuration not stated)	TDP1 cell CPT inconclusive, DT40 TDP1 no CPT 12µM (no result: ELG1 DNA repair, VP16 counter, RORg inh)
Cc1[nH]c2ccccc2c1C(=O)CN1C(=O)NC2(CC(C)CC(C)(C)C2)C1=O (configuration not stated)	ELG1 DNA repair inconclusive, VP16 counter inconclusive, TDP1 cell CPT 14.6µM, DT40 TDP1 no CPT inconclusive, RORg inh inconclusive
O=C(CCN1C(=O)/C(=C\c2ccccc2)SC1=S)NNC(=O)c1cccnc1	TDP1 cell CPT inconclusive, DT40 TDP1 no CPT inconclusive
Cc1ccc(S(=O)(=O)N(CC(=O)NCc2ccncc2)c2ccc(C)c(Cl)c2)cc1	none (no result: ELG1 DNA repair, VP16 counter, TDP1 cell CPT, DT40 TDP1 no CPT, RORg inh)
O=C1NC(Cc2ccc(O)cc2)c2nc3cc(F)ccc3c(=O)n2-c2cc(Cl)ccc21 (configuration not stated)	none (no result: VP16 counter, TDP1 cell CPT, DT40 TDP1 no CPT, RORg inh)
CCNC(=O)N1CCC[C@@H](O)[C@H](NC(=O)c2ccc(OCCOC)cc2)C1	none (no result: ELG1 DNA repair, VP16 counter, TDP1 cell CPT, DT40 TDP1 no CPT, RORg inh)
CCc1nnc(NC(=O)Cc2c(C)c3ccc(OC)c(OC)c3oc2=O)s1	none (no result: ELG1 DNA repair, VP16 counter, TDP1 cell CPT, DT40 TDP1 no CPT, RORg inh)
CC(C)N1CCc2c(sc(NC(=O)c3cc(-c4cccs4)nc4ccccc34)c2C(N)=O)C1	ELG1 DNA repair inconclusive, VP16 counter inconclusive, TDP1 cell CPT 18µM, DT40 TDP1 no CPT 9.2µM, RORg inh inconclusive (no result: 12-LOX inh)

Screens from PubChem.
